Reference: PubChem BioAssay
A number with no mark means an inactive call. A call without a number means that no potency is given here. For some assays here: Potency and affinity values are given separately. Active and inactive are the calls of the source. Unless noted, no rule for the calls is given here.

Experiments:
[1] = antimalarial activity against Dd2 strain (AID 2302;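 active = growth inhibition above 50% at the single 2 µM test dose, taken to imply half-maximal potency below 2 µM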); conditions: P. falciparum Dd2 in RBCs, LDH growth readout, 72 h; at 2 µM; stronger effect = higher value
[2] = HepG2 cytotoxicity, primary screen, cytotoxicity control for P. falciparum antimalarial project, cell-based, ATP luminescence (AID 2303;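 active = inhibition above 50%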); conditions: HepG2 viability, 24-48 h, at 10 µM, stronger effect = higher value
[3] = target: L-lactate dehydrogenase (Plasmodium falciparum (isolate CDC / Honduras)) (UniProt Q27743); assay: PfLDH activity inhibition – cell lysate, 3D7 strain, counter-screen for P. falciparum growth inhibition project (AID 2304); conditions: P. falciparum 3D7 crude extract, LDH APAD/NBT absorbance; at 2 µM; stronger effect = higher value
[4] = inhibition of 3D7 malaria parasite growth – strain 3D7 (AID 2306); conditions: P. falciparum 3D7 erythrocytic growth, LDH absorbance, 72 h; at 2 µM; stronger effect = higher value
[5] = target: Calcium-dependent protein kinase 1 (Plasmodium falciparum (isolate 3D7)) (UniProt P62344); assay: PfCDPK1 kinase inhibitors, biochemical, TCAMS library (AID 1159585; cut-off not given, nearly all actives have IC50 up to about 0.98 µM;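 also: inhibitors leave more ATP so luminescence rises with inhibition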); conditions: recombinant PfCDPK1, Kinase-Glo ATP depletion luminescence
[6] = target: Plasmodium falciparum protein kinase 6 (PK6, PF3D7_1337100) (UniProt Q8IDW1); assay: PfPK6 kinase inhibitors, biochemical, TCAMS library (AID 1159586); conditions: recombinant PfPK6, Kinase-Glo ATP depletion luminescence
[7] = target: Protein kinase 7 (PK7), Plasmodium falciparum 3D7 (PF3D7_0213400) (UniProt Q7YTF7); assay: inhibition of Plasmodium PK7 catalytic activity – biochemical, TCAMS antimalarial set, Kinase-Glo luminescence (AID 1159587); conditions: recombinant PfPK7, Kinase-Glo ATP depletion luminescence
[8] = target: Calcium-dependent protein kinase 4 (Plasmodium falciparum (isolate 3D7)) (UniProt Q8IBS5); assay: PfCDPK4 kinase inhibitors, biochemical, TCAMS library (AID 1159588; cut-off not given, nearly all actives have IC50 up to about 0.91 µM); conditions: recombinant PfCDPK4, Kinase-Glo ATP depletion luminescence
Calcium-dependent protein kinase 4 (Plasmodium falciparum (isolate 3D7)), sequence (Q8IBS5 whole entry, looked up): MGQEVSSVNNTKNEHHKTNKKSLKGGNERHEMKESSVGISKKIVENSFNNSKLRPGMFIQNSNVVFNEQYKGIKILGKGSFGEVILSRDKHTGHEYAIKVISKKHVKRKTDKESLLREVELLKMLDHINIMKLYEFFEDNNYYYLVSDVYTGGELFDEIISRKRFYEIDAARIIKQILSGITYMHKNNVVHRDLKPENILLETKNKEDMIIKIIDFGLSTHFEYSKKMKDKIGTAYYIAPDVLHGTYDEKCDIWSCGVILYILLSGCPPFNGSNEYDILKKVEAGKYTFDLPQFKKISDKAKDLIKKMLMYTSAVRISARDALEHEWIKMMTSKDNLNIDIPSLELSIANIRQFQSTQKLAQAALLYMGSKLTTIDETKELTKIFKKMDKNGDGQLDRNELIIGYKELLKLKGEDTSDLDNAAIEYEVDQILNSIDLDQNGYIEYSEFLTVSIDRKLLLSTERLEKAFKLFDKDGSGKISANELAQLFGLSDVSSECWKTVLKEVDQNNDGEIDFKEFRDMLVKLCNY

Calcium-dependent protein kinase 1 (Plasmodium falciparum (isolate 3D7)), sequence (P62344 whole entry, looked up): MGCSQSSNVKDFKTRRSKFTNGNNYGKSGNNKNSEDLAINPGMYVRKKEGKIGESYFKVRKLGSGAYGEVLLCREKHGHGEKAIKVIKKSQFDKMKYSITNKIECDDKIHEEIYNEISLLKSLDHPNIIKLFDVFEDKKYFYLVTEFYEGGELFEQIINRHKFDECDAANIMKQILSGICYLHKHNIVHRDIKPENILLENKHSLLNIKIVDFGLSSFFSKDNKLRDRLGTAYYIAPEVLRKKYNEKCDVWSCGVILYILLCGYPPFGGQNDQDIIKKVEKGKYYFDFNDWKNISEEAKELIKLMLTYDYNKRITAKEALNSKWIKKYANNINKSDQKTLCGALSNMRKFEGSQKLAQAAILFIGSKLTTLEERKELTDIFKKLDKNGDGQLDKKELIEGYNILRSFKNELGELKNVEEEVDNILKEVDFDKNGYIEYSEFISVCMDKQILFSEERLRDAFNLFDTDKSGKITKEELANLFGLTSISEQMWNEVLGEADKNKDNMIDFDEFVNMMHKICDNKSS
Protein kinase 7 (PK7), Plasmodium falciparum 3D7 (PF3D7_0213400), sequence (Q7YTF7 1-343): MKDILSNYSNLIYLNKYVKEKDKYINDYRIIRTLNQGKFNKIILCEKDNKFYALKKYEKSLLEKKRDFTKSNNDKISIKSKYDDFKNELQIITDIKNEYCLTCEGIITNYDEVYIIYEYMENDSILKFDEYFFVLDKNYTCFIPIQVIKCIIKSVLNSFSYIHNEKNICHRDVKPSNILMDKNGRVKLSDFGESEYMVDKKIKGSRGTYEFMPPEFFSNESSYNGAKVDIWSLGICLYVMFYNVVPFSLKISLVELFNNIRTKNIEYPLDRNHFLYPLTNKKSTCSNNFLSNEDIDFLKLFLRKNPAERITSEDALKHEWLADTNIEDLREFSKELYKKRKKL
Plasmodium falciparum protein kinase 6 (PK6, PF3D7_1337100), sequence (Q8IDW1 1-305): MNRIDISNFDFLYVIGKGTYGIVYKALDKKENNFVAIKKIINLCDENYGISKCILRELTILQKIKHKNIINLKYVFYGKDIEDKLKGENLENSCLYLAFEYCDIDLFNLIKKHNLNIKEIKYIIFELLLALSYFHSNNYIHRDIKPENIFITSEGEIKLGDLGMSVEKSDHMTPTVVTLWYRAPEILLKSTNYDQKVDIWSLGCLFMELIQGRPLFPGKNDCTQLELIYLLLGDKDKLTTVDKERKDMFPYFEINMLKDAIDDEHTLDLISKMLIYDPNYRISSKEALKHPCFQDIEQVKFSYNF
L-lactate dehydrogenase (Plasmodium falciparum (isolate CDC / Honduras)), sequence (Q27743 whole entry, looked up): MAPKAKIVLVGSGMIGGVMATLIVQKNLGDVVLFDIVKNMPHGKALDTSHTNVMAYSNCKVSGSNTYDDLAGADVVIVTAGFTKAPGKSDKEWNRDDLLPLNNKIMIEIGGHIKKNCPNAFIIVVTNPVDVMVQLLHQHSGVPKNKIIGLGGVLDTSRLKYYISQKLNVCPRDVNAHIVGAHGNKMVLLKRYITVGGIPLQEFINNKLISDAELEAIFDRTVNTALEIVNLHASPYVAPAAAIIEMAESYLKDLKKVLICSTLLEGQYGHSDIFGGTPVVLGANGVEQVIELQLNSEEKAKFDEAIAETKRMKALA

SMILES	growth inhibition [1]	inhibition [2]	inhibition [3]	growth inhibition [4]	outcome [5]	outcome [6]	outcome [7]	outcome [8]
Cc1cc(Cl)c(S(=O)(=O)NC(C)(C)C)cc1OCC(=O)NC1CCCCC1	53% (active)	10%	-5%	93% (active)	inactive	inactive	inactive	inactive
Cn1nccc1C(=O)NCCNCc1ccc(-c2ccc(-c3nc4ccccc4[nH]3)s2)cc1	97% (active)	23%	-9%	101% (active)	inactive	inactive	inactive	inactive
O=C(NC(Nc1ccc([N+](=O)[O-])cc1)C(Cl)(Cl)Cl)c1ccc(Cl)cc1 (stereo not given)	94% (active)	21%	4%	98% (active)	inactive	inactive	inactive	inactive
CCCN(Cc1ccc(OCC)cc1)Cc1cc(=O)c2cc(Cl)ccc2[nH]1	82% (active)	47%	1%	82% (active)	inactive	inactive	inactive	inactive
CCCCN(C(=O)c1ccccc1C)c1nnc(-c2ccccc2C)s1	94% (active)	10%	2%	92% (active)	inactive	inactive	inactive	inactive
CCCCN1Cc2c(n(CC(=O)Nc3ccccc3)c3cc(-c4ccccc4)nn3c2=O)C1=O	60% (active)	1%	-1%	92% (active)	inactive	inactive	inactive	inactive
CCCCN(CCCC)CCOc1cc2c(cc1OC)CCN2C(=O)/C=C/c1ccccc1Cl	31%	13%	0%	87% (active)	inactive	inactive	inactive	inactive
O=C(Nc1cccc(CN2CCCN(Cc3ccc(O)cc3)CC2)c1)c1cc(F)cc(F)c1	13%	15%	0%	100% (active)	inactive	inactive	inactive	inactive
Cc1cc(OCCCN2CCC(NS(=O)(=O)c3ccc(Cl)c(Cl)c3)C2)c2ccccc2n1 (stereo not given)	37%	28%	1%	87% (active)	inactive	inactive	inactive	inactive
O=C(NCC1CCC(C(=O)NCc2cccc3ccccc23)CC1)c1ccc(O)c(-c2ccc(Cl)c(Cl)c2)c1 (stereo not given)	92% (active)	0%	-6%	100% (active)	inactive	inactive	inactive	inactive
O=C1CCCN1CCCNCc1ccc(-c2cccc(-c3nc4ccc(F)cc4[nH]3)c2)cc1	8%	12%	-1%	101% (active)	inactive	inactive	inactive	inactive
NC1CCN(c2cnn(Cc3cccc(NC(=O)Nc4ccc(-c5ccccc5)cc4)c3)c(=O)c2Cl)CC1	11%	5%	-3%	89% (active)	inactive	inactive	inactive	inactive
Cc1cccc2[nH]c(-c3ccc(-c4cccc(CN5CCCC5CN)c4)cc3)nc12 (stereo not given)	32%	7%	3%	91% (active)	inactive	inactive	inactive	inactive
CCOc1cc(NCCSCc2nc[nH]c2C)nc2ccccc12	10%	4%	1%	92% (active)	inactive	inactive	inactive	inactive
CCC(=O)N1CCc2cc(Br)cc(S(=O)(=O)N3CC(C)CC(C)C3)c21 (stereo not given)	84% (active)	5%	-3%	85% (active)	inactive	inactive	inactive	inactive
O=C(/C=C/c1ccc([N+](=O)[O-])cc1)N1CCC(NS(=O)(=O)c2ccc(Br)cc2)CC1	5%	0%	-4%	93% (active)	inactive	inactive	inactive	inactive
O=C(Nc1cccc(-c2cccc(-c3nc4ccccc4[nH]3)c2)c1)c1ccoc1	36%	19%	5%	85% (active)	inactive	inactive	inactive	inactive
Cc1cccc2c3c([nH]c12)C1(CCN(Cc2ccccc2)CC1)NC(C(=O)NCc1ccccc1)C3 (stereo not given)	8%	-4%	-2%	81% (active)	inactive	inactive	inactive	inactive
CCc1c[nH]c2c(N3CCCCS3(=O)=O)cc(C(=O)N[C@@H](Cc3ccccc3)[C@H](O)CNCc3cccc(OC)c3)cc12	91% (active)	0%	-3%	86% (active)	inactive	inactive	inactive	inactive
COc1ccc(Cn2c(Nc3cccc(C(F)(F)F)c3)nc3cc(C(=O)NC4CC4)cnc32)cc1Cl	96% (active)	-2%	-3%	94% (active)	inactive	inactive	inactive	inactive

SMILES	growth inhibition [1]	inhibition [2]	inhibition [3]	growth inhibition [4]	outcome [5]	outcome [6]	outcome [7]	outcome [8]
O=C(Nc1ccc(OC2CCN(Cc3ccc(F)cc3)CC2)c(Cl)c1)c1ccco1	95% (active)	2%	-4%	95% (active)	inactive	inactive	inactive	inactive
Cc1ccc(C(=O)Nc2ccc(Nc3ccnc4cc(-c5ccccn5)ccc34)cc2O)cc1	100% (active)	100% (active)	2%	100% (active)	inactive	inactive	inactive	inactive
COc1cc(NC(=O)CCCN2CCN(c3cccc(Cl)c3Cl)CC2)ccc1N1CCN(C(C)C)CC1	59% (active)	31%	4%	99% (active)	inactive	inactive	inactive	inactive
CN(C)CCNC(=O)NC1CN(c2ncnc3cc(-c4ccccc4)sc23)C1	39%	7%	5%	100% (active)	inactive	inactive	inactive	inactive
COc1ccccc1NC(=O)CSc1nc2cccnc2n1-c1ccccc1OC	91% (active)	-4%	-3%	94% (active)	inactive	inactive	inactive	inactive
Cc1cc(N[C@@H](Cc2ccccc2)C(=O)NCc2cccs2)nc(NCCc2ccccc2)n1	61% (active)	6%	-1%	92% (active)	inactive	inactive	inactive	inactive
CCCN(CCC)CCCNc1ccc(C(=O)Nc2ccc(C)c(F)c2)cc1[N+](=O)[O-]	94% (active)	33%	3%	100% (active)	inactive	inactive	inactive	inactive
CCNc1cc(C(=O)N[C@@H](Cc2ccccc2Cl)[C@H](O)CNC2CCCCC2)cc(N2CCCCS2(=O)=O)c1	97% (active)	6%	0%	99% (active)	inactive	inactive	inactive	inactive
Cc1ccc(Cn2cnc(N3CC(C)NC(C)C3)cc2=O)cc1NC(=O)Nc1ccc(-c2ccccc2)cc1 (stereo not given)	15%	18%	4%	96% (active)	inactive	inactive	inactive	inactive
CN1C[C@@H](c2ccccc2)c2cc(O)c(CN3CCCCC3)cc2C[C@H]1Cc1ccccc1	99% (active)	-6%	-8%	99% (active)	inactive	inactive	inactive	inactive
NC1=NC(CCc2ccccc2)N(c2ccccc2)C(N)=N1 (stereo not given)	15%	1%	-9%	94% (active)	inactive	inactive	inactive	inactive
O=C(c1ccc(Cl)cc1Cl)N1CCCC(C(F)(F)F)C1 (stereo not given)	47%	6%	3%	95% (active)	inactive	inactive	inactive	inactive
CC(C)CCN(Cc1cncn1Cc1cccc(C(F)(F)F)c1)C(=O)c1ccccc1C#N	96% (active)	-4%	-2%	99% (active)	inactive	inactive	inactive	inactive
Cc1ccc(S(=O)(=O)NC2CCN(c3ccnc4cc(Cl)ccc34)C2)cc1 (stereo not given)	90% (active)	21%	-3%	99% (active)	inactive	inactive	inactive	inactive
CCOC(=O)c1ccc(NC(=O)Nc2ccc(-c3ccc(-c4nc5c(C)cccc5[nH]4)s3)cc2)cc1	100% (active)	60% (active)	-4%	101% (active)	inactive	inactive	inactive	inactive
Cc1cc(NN=Cc2cccc(F)c2)c2cccc(C)c2n1	53% (active)	14%	5%	100% (active)	inactive	inactive	inactive	inactive
CCCc1cc2c3c(N)nc(N)nc3ccc2n1C(CC)CC	73% (active)	70% (active)	-1%	102% (active)	inactive	inactive	inactive	inactive
O=C(Nc1cccc(C(F)(F)F)c1)c1ccc(S(=O)(=O)NC2CCN(CC3CCCCC3)C2)cc1 (stereo not given)	-3%	16%	-4%	92% (active)	inactive	inactive	inactive	inactive
O=C(C=Cc1ccc([N+](=O)[O-])cc1)N1CCC(CCN2CCC(c3c[nH]c4ccccc34)CC2)CC1	48%	60% (active)	-2%	100% (active)	inactive	inactive	inactive	inactive
Cc1noc(-c2ccc3c(c2)CCN(CCC2CCC(NC(=O)/C=C/c4cccc(Cl)c4)CC2)CC3)n1 (stereo not given)	24%	37%	4%	86% (active)	inactive	inactive	inactive	inactive
